Source: PubChem BioAssay
Records with an inconclusive call do not appear. Activity calls are given as the source filed them.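 The calls were made as follows, unless noted: active = efflux inhibition above 0.42, the validation set average plus 4 SD; inconclusive = no clear call, values can overlap the other calls; inactive = the rest.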

Legend:
[1] = rapamycin-like changes in RPL19A-GFP expression – cell-based, S. cerevisiae, multiplex flow cytometry, primary screen (AID 1862; in the data active = percent of DMSO control GFP below about 86%;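 also: lower values mimic rapamycin by blocking the RPL19A rise seen in DMSO cells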); settings: S. cerevisiae RPL19A-GFP strain, flow cytometry fluorescence, 3 h; at 10 µM; stronger effect = lower value
[2] = TOR pathway GLN3 branch reporter MEP2-GFP changes – S. cerevisiae, multiplex flow cytometry, primary screen (AID 1867;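 active = GFP response, as percent of the DMSO control, above the screen-wide mean plus 3 SD, about 139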;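 also: median GFP channel fluorescence of barcode-gated MEP2-GFP cells measured by flow cytometry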); settings: S. cerevisiae MEP2-GFP strain, 3 h, at 10 µM, stronger effect = higher value, 100% means same as DMSO wells
[3] = TOR pathway RTG branch CIT2 reporter changes – S. cerevisiae, GFP fusion, multiplex flow cytometry, primary screen (AID 1870;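 active = percent response above a set limit, the screen-wide mean plus 3 SD, cut at about 130% in these data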;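 also: barcoded CIT2-GFP strain pooled with four other GFP strains with rapamycin as positive control; median GFP fluorescence per well over plate mean of DMSO wells so 100% = DMSO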); settings: S. cerevisiae CIT2-GFP expression, 3 h, at 10 µM, stronger effect = higher value
[4] = TOR pathway LAP4-GFP level changes – S. cerevisiae, multiplex flow cytometry, primary screen (AID 1873;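 active = GFP signal, as percent of the solvent control, above the screen mean plus 3 SD, about 149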); settings: S. cerevisiae LAP4-GFP expression, 3 h, at 10 µM, stronger effect = higher value
[5] = yeast AGP1-GFP level changes, GLN3 branch – cell-based, multiplex flow cytometry, S. cerevisiae, primary screen (AID 1887;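 active = GFP signal above the screen-wide mean plus 3 SD, that is over about 124.5% of the solvent control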;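 also: AGP1-GFP fusion strain of S. cerevisiae within a five-strain barcoded multiplex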); settings: 3 h, at 10 µM, stronger effect = higher value
[6] = reduced mouse 2C T cell binding to pMHC/ICAM-1 vesicles – MLPCN validation set, flow cytometry, LFA-1/ICAM-1 modulator project, pilot screen (AID 2523;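 active = response below a set limit, under 55% cells CD8-positive and vesicle-bound, and CD8 cells' 90th-percentile brightness under 279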;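 as to vesicle binding response: mean PE anti-B7-1 fluorescence of CD8+ cells relative to row control; 100% = QL9-loaded vesicles with DMSO vehicle in the same plate row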); settings: 2C mouse CD8+ T cells, at 7 µM, stronger effect = lower value; double positive events: measured here: CD8+/vesicle+ event percentage
[7] = molecular target: Integrin beta-1 (Homo sapiens) + Integrin alpha-4 (Homo sapiens) (UniProt P13612+P05556); assay: alpha4beta1 integrin LIBS antibody binding reduction – U937 cells, HUTS-21 mAb, flow cytometry, validation set, VLA-4 allosteric modulator project, pilot screen (AID 2674;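 active = inhibition above 50%, about 3 SD of the validation set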;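 also: antibody binding induced by the VLA-4 ligand LDV present at three times its Kd; 0% = LDV ligand with antibody and no compound and 100% = antibody without LDV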); settings: HUTS-21 LIBS mAb binding, at 6.7 µM, stronger effect = higher value, binding induced by LDV ligand
[8] = calorie-restriction mimetic ROS inhibitors, yeast – validation compound set, pilot screen (AID 2706;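 active = superoxide response below 65% of plate, a cut near 3 SD across the whole screen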;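 also: yeast exposed to compound for one week at 30 degrees C before staining; 100% = mean of all compound wells on the same plate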); settings: S. cerevisiae aging, superoxide DHE fluorescence; at 10 µM; stronger effect = lower value
[9] = molecular target: Beta-adrenergic receptor kinase 1 (Homo sapiens) (UniProt P25098); assay: GRK2 binders displacing RNA aptamer, biochemical, validation, human GRK2, bead flow cytometry (AID 488806;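 active = aptamer binding inhibition above 30%, about 3 SD of noise from non-fluorescent compounds; inactive = inhibition at or below 30%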); settings: bead-bound GRK2, FAM-aptamer displacement, at 10 µM, stronger effect = higher value
[10] = molecular target: Beta-2 adrenergic receptor (Homo sapiens) (UniProt P07550); assay: agonist-induced loss of surface beta2AR – cell-based, FAP fluorogen, flow cytometry, validation set, pilot screen (AID 504459;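 active = percent response above 42, roughly 3 SD of non-fluorescent test compounds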;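 also: agonist-driven loss of surface beta2AR via internalization measured by FAP dye flow cytometry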); settings: Am2.2-beta2AR cells, at 10 µM, stronger effect = higher value
[11] = molecular target: AP-2 complex subunit beta (Homo sapiens) (UniProt P63010); assay: beta-arrestin/AP2 interaction blockers – biochemical, validation set, GST-AP2 beads, flow cytometry, pilot screen (AID 504541;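 active = inhibition above 54%, about 3 SD of non-fluorescent compounds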;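 also: AP2 carries R879A mutation and is captured from E. coli lysate; bead-bound FITC arrestin peptide fluorescence measuring arrestin peptide binding to AP2; 0% = DMSO wells and 100% = excess unlabeled arrestin peptide control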); settings: FITC arrestin peptide, at 10 µM, stronger effect = higher value, AP2 beta2 appendage fragment, R879A mutant
[12] = cytosolic pH regulators acting via V-ATPase – S. cerevisiae, pHLuorin, HTS validation (AID 504600; in the data active = response above about 15%;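 also: plate controls were DMSO for no effect and reference compound for full effect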); settings: V-ATPase proton transport, at 10 µM, stronger effect = higher value
[13] = test system: anti-desmoglein-3 scFv antibody binding to human DSG3; assay: blockers of pathogenic pemphigus antibody–desmoglein-3 binding – biochemical, validation compound set, bead-based, flow cytometry, pilot screen (AID 588368;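 active = binding below the plate cutoff, the plate median minus 3 SD, with a reading above zero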;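 also: signal is the median channel fluorescence of bead-bound GFP antibody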); settings: Protein G beads, DSG3-Fc, scFv-GFP binding, at 10 µM, stronger effect = lower value
[14] = Nile Red efflux blockade in pump-expressing yeast – validation compound set, multiplex, phenotypic, pilot screen (AID 588506);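 also: Nile Red retained in cells so higher fluorescence means more efflux inhibition; 0 = negative control wells and 1 = enniatin B 25 µM full block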; settings: S. cerevisiae pump-expressing triplex, Nile Red efflux flow cytometry; at 10 µM; stronger effect = higher value; the pumps come from Candida albicans
[15] = molecular target: ATP-binding cassette sub-family B member 6 (Homo sapiens) (UniProt Q9NP58); assay: blockers of ABCB6-driven porphyrin uptake – K562-ABCB6 cells, flow cytometry, validation set, pilot screen (AID 588550;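 active = inhibition above the screen-wide mean plus 3 SD, about 51%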;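 also: 0% = DMSO wells and 100% = benzethonium chloride 70 µM positive control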); settings: K562-ABCB6 porphyrin accumulation, 1 h, at 10 µM, stronger effect = higher value
[16] = AML differentiation inducers, ER-HoxA9 marrow cells – cell-based, GFP/MAC1 double positive, flow cytometry, validation set, primary screen (AID 588685;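 active = differentiation response of at least 50%, scaled between solvent and reference control, from cells with both markers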;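 also: compound exposure lasts four days before antibody staining and flow analysis; 0% = DMSO wells and 100% = 5 µM fulvestrant positive control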); settings: stronger effect = higher value, normalized: vehicle 0, fulvestrant 100

Sequence of Beta-2 adrenergic receptor (Homo sapiens) (P07550 whole entry, looked up): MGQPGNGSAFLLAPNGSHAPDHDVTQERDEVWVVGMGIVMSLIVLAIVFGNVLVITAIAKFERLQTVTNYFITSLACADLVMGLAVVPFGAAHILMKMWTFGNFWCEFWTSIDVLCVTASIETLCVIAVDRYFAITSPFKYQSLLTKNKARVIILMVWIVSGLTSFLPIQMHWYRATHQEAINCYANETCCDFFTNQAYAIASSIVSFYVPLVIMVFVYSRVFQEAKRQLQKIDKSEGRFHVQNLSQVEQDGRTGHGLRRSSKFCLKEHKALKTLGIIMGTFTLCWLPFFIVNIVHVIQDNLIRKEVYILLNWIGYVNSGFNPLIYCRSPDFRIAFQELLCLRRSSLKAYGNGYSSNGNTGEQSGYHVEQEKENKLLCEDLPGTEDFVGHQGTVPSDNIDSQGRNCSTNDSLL
Sequence of Integrin beta-1 (Homo sapiens) + Integrin alpha-4 (Homo sapiens) (P05556 whole entry, looked up): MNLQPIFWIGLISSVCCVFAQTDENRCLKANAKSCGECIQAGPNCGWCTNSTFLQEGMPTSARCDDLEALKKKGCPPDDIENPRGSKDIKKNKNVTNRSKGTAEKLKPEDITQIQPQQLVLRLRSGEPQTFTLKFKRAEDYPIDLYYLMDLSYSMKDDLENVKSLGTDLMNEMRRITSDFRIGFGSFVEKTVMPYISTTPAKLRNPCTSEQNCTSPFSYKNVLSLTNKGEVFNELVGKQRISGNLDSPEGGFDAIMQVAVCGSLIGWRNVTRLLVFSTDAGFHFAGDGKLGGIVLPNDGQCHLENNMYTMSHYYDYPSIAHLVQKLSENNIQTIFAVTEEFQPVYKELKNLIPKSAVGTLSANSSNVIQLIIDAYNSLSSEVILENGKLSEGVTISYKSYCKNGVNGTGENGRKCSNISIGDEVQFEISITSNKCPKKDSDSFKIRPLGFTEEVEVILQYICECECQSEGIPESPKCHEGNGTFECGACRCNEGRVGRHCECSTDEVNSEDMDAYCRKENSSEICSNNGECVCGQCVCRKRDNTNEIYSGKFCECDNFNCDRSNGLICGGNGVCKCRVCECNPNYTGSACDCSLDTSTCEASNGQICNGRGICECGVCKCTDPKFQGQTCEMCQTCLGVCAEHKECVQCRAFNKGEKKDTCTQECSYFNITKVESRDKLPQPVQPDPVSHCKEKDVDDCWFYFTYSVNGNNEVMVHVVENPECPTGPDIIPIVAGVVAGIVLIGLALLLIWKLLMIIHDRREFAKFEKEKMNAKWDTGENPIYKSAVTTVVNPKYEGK
Sequence of Integrin beta-1 (Homo sapiens) + Integrin alpha-4 (Homo sapiens) (P13612 whole entry, looked up): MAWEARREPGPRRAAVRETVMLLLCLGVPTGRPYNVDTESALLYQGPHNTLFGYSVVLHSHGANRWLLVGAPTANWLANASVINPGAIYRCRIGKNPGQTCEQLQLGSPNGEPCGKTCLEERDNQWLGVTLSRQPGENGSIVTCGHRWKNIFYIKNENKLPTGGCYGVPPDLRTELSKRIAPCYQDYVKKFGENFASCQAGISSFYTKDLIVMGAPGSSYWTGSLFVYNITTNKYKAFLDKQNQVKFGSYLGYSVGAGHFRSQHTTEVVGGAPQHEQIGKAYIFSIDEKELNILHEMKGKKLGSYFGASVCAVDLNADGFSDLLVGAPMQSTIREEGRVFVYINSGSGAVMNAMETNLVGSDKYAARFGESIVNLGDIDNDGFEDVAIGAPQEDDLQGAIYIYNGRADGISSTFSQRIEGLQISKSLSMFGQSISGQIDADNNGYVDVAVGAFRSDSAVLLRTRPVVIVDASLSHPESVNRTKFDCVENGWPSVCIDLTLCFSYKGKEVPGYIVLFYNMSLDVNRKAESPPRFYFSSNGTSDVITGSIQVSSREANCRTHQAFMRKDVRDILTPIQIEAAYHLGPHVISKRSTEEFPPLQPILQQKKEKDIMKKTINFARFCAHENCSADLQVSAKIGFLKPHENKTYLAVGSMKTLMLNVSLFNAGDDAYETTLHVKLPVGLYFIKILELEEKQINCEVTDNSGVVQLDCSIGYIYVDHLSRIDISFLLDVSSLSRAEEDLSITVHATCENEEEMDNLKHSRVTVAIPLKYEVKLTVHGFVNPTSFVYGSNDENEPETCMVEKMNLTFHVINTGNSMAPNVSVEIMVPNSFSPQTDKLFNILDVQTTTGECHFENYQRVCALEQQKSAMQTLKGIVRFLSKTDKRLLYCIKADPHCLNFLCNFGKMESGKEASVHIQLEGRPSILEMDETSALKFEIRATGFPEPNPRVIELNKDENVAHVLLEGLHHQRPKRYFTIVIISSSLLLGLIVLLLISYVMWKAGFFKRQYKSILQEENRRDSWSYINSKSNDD
Sequence of Beta-adrenergic receptor kinase 1 (Homo sapiens) (P25098 whole entry, looked up): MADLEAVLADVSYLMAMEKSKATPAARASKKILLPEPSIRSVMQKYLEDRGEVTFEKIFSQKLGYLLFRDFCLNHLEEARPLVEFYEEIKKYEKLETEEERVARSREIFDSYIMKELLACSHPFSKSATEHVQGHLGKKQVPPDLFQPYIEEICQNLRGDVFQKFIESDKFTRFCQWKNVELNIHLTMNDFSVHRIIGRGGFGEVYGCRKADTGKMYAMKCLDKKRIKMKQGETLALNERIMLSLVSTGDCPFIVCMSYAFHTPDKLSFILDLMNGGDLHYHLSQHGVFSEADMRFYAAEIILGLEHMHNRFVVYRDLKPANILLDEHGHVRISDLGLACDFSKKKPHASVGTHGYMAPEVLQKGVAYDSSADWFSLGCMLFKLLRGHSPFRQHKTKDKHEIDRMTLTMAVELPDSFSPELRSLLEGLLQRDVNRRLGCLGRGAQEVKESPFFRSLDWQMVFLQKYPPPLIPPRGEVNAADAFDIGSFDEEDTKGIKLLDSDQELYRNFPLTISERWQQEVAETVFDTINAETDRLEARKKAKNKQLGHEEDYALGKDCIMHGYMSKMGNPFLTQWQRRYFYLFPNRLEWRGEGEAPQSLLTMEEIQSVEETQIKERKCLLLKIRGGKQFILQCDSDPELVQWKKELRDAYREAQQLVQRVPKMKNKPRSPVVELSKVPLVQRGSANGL
Sequence of ATP-binding cassette sub-family B member 6 (Homo sapiens) (Q9NP58 whole entry, looked up): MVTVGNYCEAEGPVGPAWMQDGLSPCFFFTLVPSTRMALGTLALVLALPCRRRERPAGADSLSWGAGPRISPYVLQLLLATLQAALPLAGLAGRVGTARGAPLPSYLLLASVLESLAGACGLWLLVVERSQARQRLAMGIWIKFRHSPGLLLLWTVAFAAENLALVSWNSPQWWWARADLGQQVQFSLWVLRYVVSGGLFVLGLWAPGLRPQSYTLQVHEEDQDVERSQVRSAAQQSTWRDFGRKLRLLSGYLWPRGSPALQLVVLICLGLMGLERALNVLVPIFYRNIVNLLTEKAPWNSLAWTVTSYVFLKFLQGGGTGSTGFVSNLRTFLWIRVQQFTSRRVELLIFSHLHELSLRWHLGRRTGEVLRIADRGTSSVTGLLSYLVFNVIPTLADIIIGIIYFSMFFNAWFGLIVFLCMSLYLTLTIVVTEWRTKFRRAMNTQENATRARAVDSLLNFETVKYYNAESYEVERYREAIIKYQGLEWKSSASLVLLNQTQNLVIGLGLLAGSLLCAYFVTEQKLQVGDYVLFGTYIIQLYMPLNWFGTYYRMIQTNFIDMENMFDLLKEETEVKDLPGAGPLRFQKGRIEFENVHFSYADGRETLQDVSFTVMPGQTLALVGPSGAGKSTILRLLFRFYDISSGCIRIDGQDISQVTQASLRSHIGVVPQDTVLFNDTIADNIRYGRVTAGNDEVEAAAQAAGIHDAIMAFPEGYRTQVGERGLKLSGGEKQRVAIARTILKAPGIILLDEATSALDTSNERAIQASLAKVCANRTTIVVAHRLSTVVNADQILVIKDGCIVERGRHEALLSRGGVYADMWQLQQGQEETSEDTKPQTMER
Sequence of AP-2 complex subunit beta (Homo sapiens) (P63010 whole entry, looked up, the tested form may be a part, one chain of several): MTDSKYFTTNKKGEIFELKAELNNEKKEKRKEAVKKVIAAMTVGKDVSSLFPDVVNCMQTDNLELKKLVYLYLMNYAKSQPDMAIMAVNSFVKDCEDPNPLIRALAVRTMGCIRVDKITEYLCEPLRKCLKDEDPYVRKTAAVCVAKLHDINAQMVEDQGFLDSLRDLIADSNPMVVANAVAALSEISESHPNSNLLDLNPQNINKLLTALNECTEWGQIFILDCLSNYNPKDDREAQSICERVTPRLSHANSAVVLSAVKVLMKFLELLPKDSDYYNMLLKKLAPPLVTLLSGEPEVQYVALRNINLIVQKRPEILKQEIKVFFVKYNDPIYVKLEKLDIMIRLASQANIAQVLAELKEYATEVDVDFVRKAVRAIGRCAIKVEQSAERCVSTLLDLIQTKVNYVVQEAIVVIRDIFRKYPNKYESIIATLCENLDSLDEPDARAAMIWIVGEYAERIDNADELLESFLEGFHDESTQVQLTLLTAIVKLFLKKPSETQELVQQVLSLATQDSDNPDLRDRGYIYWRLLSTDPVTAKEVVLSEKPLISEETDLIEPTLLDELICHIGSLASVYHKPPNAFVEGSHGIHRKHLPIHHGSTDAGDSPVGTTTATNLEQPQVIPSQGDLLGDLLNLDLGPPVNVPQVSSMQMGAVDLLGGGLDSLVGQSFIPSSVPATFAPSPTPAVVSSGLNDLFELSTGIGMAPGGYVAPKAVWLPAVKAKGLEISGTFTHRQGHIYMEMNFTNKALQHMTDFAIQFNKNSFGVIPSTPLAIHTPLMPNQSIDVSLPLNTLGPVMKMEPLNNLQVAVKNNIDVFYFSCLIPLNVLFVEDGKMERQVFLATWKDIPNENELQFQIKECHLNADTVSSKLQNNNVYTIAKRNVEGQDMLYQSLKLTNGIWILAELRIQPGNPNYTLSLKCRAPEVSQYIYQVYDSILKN

Structure (SMILES) | percent of DMSO control GFP [1] | GFP response vs DMSO [2] | percent response of DMSO control [3] | GFP response vs DMSO [4] | GFP response, % of DMSO [5] | double positive events [6] [%] | vesicle binding response [6] | inhibition [7] | superoxide response (% of plate) [8] | aptamer binding inhibition [9] | response [10] | inhibition [11] | response [12] | binding (% of control) [13] | efflux inhibition (fraction of control) [14] | inhibition [15] | differentiation response [16]
OCCN1CCN(CCCN2c3ccccc3Sc3ccc(C(F)(F)F)cc32)CC1 | 104% (inactive) | 104% (inactive) | 92.5% (inactive) | 101% (inactive) | 115% (inactive) | 62.1 | 176% (inactive) | 70.4% (active) | 90.7% (inactive) | -4% (inactive) | 26.4% (inactive) | 13.1% (inactive) | 0.87% (inactive) | 111% (inactive) | -0.04 (inactive) | 11% (inactive) | 0.92% (inactive)
O=C(OCC1CCCN2CCCCC12)c1ccc2c(c1)OCO2 (stereo not given) | 93.7% (inactive) | 112% (inactive) | 104% (inactive) | 75.9% (inactive) | 95.9% (inactive) | 63.4 | 208% (inactive) | 13.2% (inactive) | 99.6% (inactive) | 5% (inactive) | -1.89% (inactive) | -5.07% (inactive) | 12% (inactive) | 104% (inactive) | -0.38 (inactive) | 15% (inactive) | 0% (inactive)
O=C(NCCC(c1ccccc1)c1ccco1)c1cccs1 (stereo not given) | 97.6% (inactive) | 105% (inactive) | 91% (inactive) | 127% (inactive) | 96.5% (inactive) | 57.6 | 230% (inactive) | -5.89% (inactive) | 105% (inactive) | 0% (inactive) | -13.3% (inactive) | -6.88% (inactive) | 2.49% (inactive) | 99.7% (inactive) | -0.21 (inactive) | 11% (inactive) | -5.6% (inactive)
CC(C)(C)C(=O)NCCCNc1ccc([N+](=O)[O-])cc1 | 103% (inactive) | 123% (inactive) | 93.9% (inactive) | 95.2% (inactive) | 104% (inactive) | 67.3 | 295% (inactive) | 5.49% (inactive) | 86% (inactive) | -1% (inactive) | -6.07% (inactive) | 22% (inactive) | 1.78% (inactive) | 110% (inactive) | -0.06 (inactive) | 15% (inactive) | 12.3% (inactive)
CN(Cc1c(C(=O)N(C)Cc2ccccc2)nc2ccccn12)CC1Cc2ccccc2O1 (stereo not given) | 98.4% (inactive) | 104% (inactive) | 98.2% (inactive) | 89.4% (inactive) | 93.7% (inactive) | 61.4 | 2590% (inactive) | -11.8% (inactive) | 105% (inactive) | 3% (inactive) | 0.21% (inactive) | -19.1% (inactive) | -0.37% (inactive) | 98.2% (inactive) | 0.17 (inactive) | 14% (inactive) | -2.64% (inactive)
Cc1ccc(S(=O)(=O)NC(=O)Nc2cc(C)ccc2F)cc1 | 102% (inactive) | 105% (inactive) | 93.1% (inactive) | 82.2% (inactive) | 96.5% (inactive) | 62.3 | 1090% (inactive) | 2.66% (inactive) | 110% (inactive) | 2% (inactive) | -5.23% (inactive) | 56.9% (active) | -3.86% (inactive) | 92.9% (inactive) | 0.64 (active) | -2% (inactive) | 34.5% (inactive)
COc1ccccc1NC(=O)N1CCc2[nH]c3ccc(Cl)cc3c2C1 | 101% (inactive) | 110% (inactive) | 102% (inactive) | 121% (inactive) | 94% (inactive) | 62.4 | 135% (inactive) | -11.8% (inactive) | 102% (inactive) | 2% (inactive) | -11.2% (inactive) | -2.38% (inactive) | 1.31% (inactive) | 121% (inactive) | -0.42 (inactive) | -33% (inactive) | 18.8% (inactive)
CCOCCn1c(C(C)O)nc2ccccc21 (stereo not given) | 105% (inactive) | 96.2% (inactive) | 111% (inactive) | 98% (inactive) | 104% (inactive) | 62.6 | 278% (inactive) | 20.3% (inactive) | 89.7% (inactive) | 1% (inactive) | -7.33% (inactive) | -8.14% (inactive) | 4.51% (inactive) | 95.3% (inactive) | 0.02 (inactive) | -3% (inactive) | 7.09% (inactive)
COc1ccc(-c2cc(=Nc3ccc(C)cc3)c3ccccc3o2)cc1 | 97.3% (inactive) | 106% (inactive) | 93.8% (inactive) | 132% (inactive) | 104% (inactive) | 60.2 | 195% (inactive) | 16.8% (inactive) | 99.5% (inactive) | 0% (inactive) | -21.4% (inactive) | -0.02% (inactive) | 7.52% (inactive) | 97.3% (inactive) | -0.04 (inactive) | 5% (inactive) | -9.91% (inactive)
CC1CCc2cc(F)cc3c(=O)c(C(=O)O)cn1c23 (stereo not given) | 99% (inactive) | 111% (inactive) | 95.4% (inactive) | 101% (inactive) | 96.5% (inactive) | 62.3 | 204% (inactive) | -37.8% (inactive) | 101% (inactive) | 0% (inactive) | -2.58% (inactive) | 10.9% (inactive) | -2.27% (inactive) | 94% (inactive) | -0.04 (inactive) | -15% (inactive) | -6.6% (inactive)
